# This excerpt belongs to a sample that is enriched for hits.
# FBPA Giardia inh: qHTS Assay for Inhibitors of Fructose-1,6-bisphosphate Aldolase from Giardia Lamblia. purified Giardia FBPA. 290,000 compounds, 0.71% hits. A8B2U2. Potency, µM (doses to about 59.6 µM), for the others: at the top dose activity, negative = inhibition, usual class: inhibitors; note: potency is the fitted concentration of half-maximal effect; % is set by controls: 0 for no effect and ±100 for the full control effect; nearly all actives have a fitted effect of over 55% in size
# Target sequence (A8B2U2 whole entry, looked up): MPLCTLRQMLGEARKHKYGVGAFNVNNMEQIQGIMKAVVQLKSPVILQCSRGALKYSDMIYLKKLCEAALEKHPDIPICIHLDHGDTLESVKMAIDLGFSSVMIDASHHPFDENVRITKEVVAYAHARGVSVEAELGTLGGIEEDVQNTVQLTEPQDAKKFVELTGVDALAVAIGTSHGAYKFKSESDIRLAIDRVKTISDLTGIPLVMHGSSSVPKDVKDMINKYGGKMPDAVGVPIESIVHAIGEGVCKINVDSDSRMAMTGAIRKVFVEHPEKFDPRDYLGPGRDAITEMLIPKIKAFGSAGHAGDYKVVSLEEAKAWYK
#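 Giardia FBPA (40 nM reagent) was preincubated 10 min at RT with compound (up to 57.5 uM final), then substrate plus GAPDH/TPI/NAD/arsenate coupling system with diaphorase/resazurin was added; resorufin fluorescence (525/598 nm) was read after 20 min.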
# Shiga inhibitor: A qHTS for Small Molecule Inhibitors of Shiga Toxin. Vero cells, Shiga toxin protein synthesis inhibition reporter. inhibition, % at 38.7 µM. 290,000 compounds, 9.2% hits. AID 2315, 2010; in the data active = inhibition mostly above about 28%, no sharp cut-off; inactive = mostly below about 43%; note: 0% is about no effect
# Sm TGR block: qHTS Assay for the Inhibitors of Schistosoma Mansoni Peroxiredoxins. Schistosoma mansoni thioredoxin glutathione reductase (TGR), Q962Y6. AID 485364, 2010. 360,000 compounds, 3% hits. purified TGR, DTNB reduction, TNB absorbance 405 nm. Potency, µM (highest dose often 114 µM), inactives show at the top dose activity change, negative = inhibition, hits mostly inhibitors; note: potency is the fitted concentration of half-maximal effect; % is set by controls: 0 for no effect and ±100 for the full control effect; nearly all actives have a fitted effect of over 60% in size
#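 Kinetic colorimetric format: TGR-catalysed, NADPH-driven DTNB reduction monitored via TNB absorbance. Enzyme dispensed at 20 nM; compound exposure 15 min at room temperature before reaction start.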
# LmPK inhibitor: qHTS Assay for Inhibitors of Leishmania Mexicana Pyruvate Kinase (LmPK) | AID 1721, 2009 | Potency, µM (highest dose often 57.5 µM), inactives show at the top dose activity change, negative = inhibition, most hits filed as inhibitors | 290,000 compounds, 0.37% hits | purified LmPK, Kinase-Glo ATP luminescence, 1 h; note: potency is the fitted concentration of half-maximal effect; % is set by controls: 0 for no effect and ±100 for the full control effect
#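 In 50 mM imidazole pH 7.2 with 7 mM MgCl2, LmPK (0.1 nM) turned over PEP (0.5 mM) and ADP (0.1 mM) for 1 h at room temperature. Luciferase read-out of ATP.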
# CHX counter-1: Cycloheximide Counterscreen for Small Molecule Inhibitors of Shiga Toxin | cell reporter, cycloheximide protein synthesis inhibition counterscreen | max response, % | 300,000 compounds, 12% hits | AID 2314, 2010; in the data active = max response mostly above about 13%, no sharp cut-off; inactive = mostly below about 14%; note: read at 38.3 µM for the half of the compounds with a filed dose; 0% is about no effect
# Tb PYK inh: qHTS of Trypanosoma Brucei Inhibitors; pyruvate kinase (Trypanosoma brucei), Q57TT1; TbPYK enzyme, Kinase-Glo Plus ATP luminescence, 45 min; Potency, µM (series often up to 76.8 µM), inactives show top-dose activity, negative = inhibition, usual class: inhibitors; 410,000 compounds, 0.12% hits; AID 624173, 2012; note: potency is the fitted concentration of half-maximal effect; % is set by controls: 0 for no effect and ±100 for the full control effect; nearly all actives have a fitted effect of over 50% in size
#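 ADP (130 uM final) triggers the TbPYK reaction after compound addition; incubation is 45 min at room temperature. Kinase-Glo Plus is then added and luminescence imaged. Normalized data are fitted to concentration-effect curves.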
# CHX counter-2: Cycloheximide Counterscreen for Small Molecule Inhibitors of Shiga Toxin (Confirmatory); shares compounds with Shiga inhibitor; Cycloheximide counterscreen, protein synthesis reporter, Shiga toxin assay; Potency, µM (highest dose often 38.3 µM), inactives show at the highest dose activity (activation), actives largely listed as activators; 510 compounds, 3% hits; calls by dose curve; note: potency is the fitted concentration of half-maximal effect; 0% is about no effect
# An asterisk follows results filed as active; ? = inconclusive; nt = no result shown; + = active, no number; [ ] = another dose, or the depositor's remark. Unless noted, calls come from the whole dose curve; as a rule, active = well fitted curve in the direction sought with a large enough effect; inconclusive = small, poorly fitted or top-dose-only effect, or another doubt; inactive = no such curve, though single readings can be large; an effect the other way counts as inactive or inconclusive.
SMILES,FBPA Giardia inh,Shiga inhibitor,Sm TGR block,LmPK inhibitor,CHX counter-1,Tb PYK inh,CHX counter-2
COc1cccc(OC)c1OCCCOc1ccc(C)cc1Br,-11%,22*,-9%,2%,7,-8%,2%
COc1ccc(C(CNC(=O)COc2cc(C)c(Cl)c(C)c2)N2CCCCC2)cc1 (stereo not drawn),1%,-10,0%,-1%,17,-3%,nt
CCN(CCNC(=O)C1CCN(Cc2nc(-c3cccc(Cl)c3)oc2C)CC1)c1ccccc1,-21%,105*,6%,-5%,10,3%,-2%
CN1CCc2c(sc3c2C(=O)NC(c2ccc4c(c2)OCO4)N3)C1 (stereo not drawn),-9%,29*,4%,-2%,15,-1%,4%
COc1cccc(/C=C/C(=O)c2cccc([N+](=O)[O-])c2)c1OC,-14%,60*,nt,4%,11,-5%,-2%
Cc1ccc2c(N)[nH]nc2n1,-4%,82*,nt,1%,11,-1%,-1%
Cc1ccc(C(=O)CSc2nnnn2C(C)C)c(C)c1,-3%,33*,-3%,-2%,1,-5%,0.32µM*
CCN(C1CCCCC1)S(=O)(=O)c1ccc(S(=O)(=O)NCc2ccncc2)cc1,-1%,39*,6%,-1%,1,1%,-4%
COc1ccc(-n2nc(C(=O)NCC(=O)N3CCN(Cc4ccccc4)CC3)c3ccccc3c2=O)cc1OC,3%,-8,-16%,6%,-4,1%,nt
Cc1cccc(C(=O)NC(NCCc2ccccc2)C(Cl)(Cl)Cl)c1 (stereo not drawn),1%,109*,-6%,-4%,-5,-5%,0%
O=C(NCc1cccnc1)C(=O)c1c[nH]c2ccccc12,-3%,-3,0%,-4%,-3,-1%,nt
O=C(Nc1ccc(O)cc1)/C(=C\C=C\c1ccccc1)NC(=O)c1ccccc1,-6%,30*,-14%,0%,3,3%,1%
COC(=O)c1[nH]c(C)c(/C(O)=C2\C(=O)C(=O)N(CCN3CCOCC3)C2c2cccs2)c1C (stereo not drawn),-7%,-14,?,6%,-4,4%,nt
C=CCn1c(-c2ccc(OC)c(OC)c2)cs/c1=N\c1ccccn1,?,29*,?,-11%,8,4%,5%
Cc1sc2c(c1C)c(=O)n(-c1ccc(Cl)cc1)c(=O)n2Cc1cc(=O)n2cc(Br)ccc2n1,nt,nt,6%,nt,nt,6%,nt
COc1ccc(C2Nc3ccccc3C(=O)N2Cc2ccccc2)cc1COc1ccc(Cl)cc1Cl (stereo not drawn),nt,nt,4%,nt,nt,nt,nt
CCNc1nnc(-c2ccccc2OC)s1,-1%,73*,0%,-8%,-1,4%,4%
Nc1ccc(C(=O)NC2CCSc3ccccc32)cc1[N+](=O)[O-] (stereo not drawn),nt,28*,-15%,0%,18,9%,?
Cc1cc(Nc2cccc(Cl)c2)c2ccccc2n1,2%,-6,2%,-5%,1,-6%,nt
CCOc1ccc(NC(=O)c2ccc(S(=O)(=O)N(C)C)cc2)cc1,3%,-4,0%,-2%,12,7%,nt
COc1cccc(NC(=O)c2cc(-c3ccco3)nc3ccccc23)c1,nt,nt,nt,nt,nt,1%,nt
CCCC(NC(C)C(=O)N1C(C(=O)O)CC2CCCCC21)C(=O)OCC (stereo not drawn),0%,nt,nt,nt,nt,nt,nt
COc1ccc(CC(=O)Nc2c(C(=O)N3CCN(c4ccccc4F)CC3)oc3ccccc23)cc1OC,nt,nt,-3%,nt,nt,-1%,nt
Cc1cc(C)n(-c2nc(SCCN(C)C)c3c4c(sc3n2)COC(C)(C)C4)n1,5%,80*,-1%,-6%,-4,-21%,-5%
CC(C)C(=O)SCCCCCCC(=O)Nc1nc(-c2ccccc2)cs1,4%,16*,nt,nt,-1,nt,1%
SMILES,FBPA Giardia inh,Shiga inhibitor,Sm TGR block,LmPK inhibitor,CHX counter-1,Tb PYK inh,CHX counter-2
NC(CCC(=O)NCS(=O)(=O)O)C(=O)O (stereo not drawn),3%,nt,nt,nt,nt,nt,nt
CC(=O)OC1CC(O)C(C)(C)C2CC(OC(C)=O)[C@]3(C)C(CC[C@@]4(C)C(c5ccoc5)OC(=O)C5OC534)[C@]12C (stereo partly drawn),0%,nt,nt,nt,nt,nt,nt
Cc1cc(OCC(=O)NCc2ccccn2)cc(C)c1Br,3%,47*,-2%,0%,2,-6%,6%
Cc1ccc(O)c(NC(=O)c2cc(C)no2)c1,14%,38*,-20%,4%,1,9%,6%
O=C(Cc1cccc([N+](=O)[O-])c1)NCc1nc2cccnc2n1Cc1ccc(F)cc1,nt,nt,2%,nt,nt,7%,nt
COc1ccc(N2CCN(c3csc4ccccc4c3=O)CC2)cc1,nt,nt,0%,nt,nt,2%,nt
COc1ccc(C2C(C#N)=C(C)NC3=C2C(=O)CC(C)(C)C3)c(OC)c1 (stereo not drawn),-6%,43*,0%,-5%,-3,5%,-2%
Cc1ccc(-c2[nH]ncc2CNCCc2cnn(-c3ccccc3)c2)cc1C,2%,-8,0%,2%,1,0%,nt
CCOC(=O)N1CCN(S(=O)(=O)c2ccc(C(=O)NNc3nc4c(C)cc(C)cc4s3)cc2)CC1,?,43*,-15%,-1%,5,-12%,-5%
COC(=O)c1ccccc1NC(=O)Cn1c(=O)n(CCCCC(=O)NCc2ccc3c(c2)OCO3)c(=O)c2ccccc21,nt,nt,-2%,nt,nt,-10%,nt
N#Cc1c(NC(=O)c2cc(C3CC3)on2)sc2c1CCC2,1%,-3,-13%,0%,1,-10%,nt
COc1ccc(NC(=O)CSc2nnc(NC(=O)Nc3ccc(OC)cc3)s2)cc1,nt,nt,0%,nt,nt,-7%,nt
CC1CC(C)CN(C(=O)C(NS(=O)(=O)c2ccc(Br)s2)c2ccccc2)C1 (stereo not drawn),7%,+,4%,2%,9,-6%,1%
COc1ccc(S(=O)(=O)Nc2ccccc2C(=O)N2CCOCC2)cc1Br,nt,-13,-6%,-7%,-3,1%,nt
O=C(Cc1c(F)cccc1Cl)c1ccc(O)cc1O,1%,101*,5%,3%,0,-1%,-3%
Cc1ccc(NC(=S)Nc2ccc(Br)cc2)cc1,0%,17,-21%,4%,23,3%,nt
CC(=O)Nc1cccc(NC(=O)C2CCCO2)c1 (stereo not drawn),nt,nt,nt,nt,nt,2%,nt
O=C(NOC[C@H](O)CO)c1ccc(F)c(F)c1Nc1ccc(I)cc1F,nt,nt,nt,nt,nt,-6%,nt
CCOc1ccc(C(=O)NCc2ccc3c(c2)CCN3C(=O)c2ccc(Cl)cc2)cc1,nt,nt,10%,nt,nt,-8%,nt
